# About 83,000 compounds went through this panel and 20% of them were active in at least one assay; those are over-represented in the sample as a whole.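 Activity criterion: percent growth below 10, measured after cells in 96-well plates were exposed to a single compound concentration for 48 hours.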 Unmarked numbers belong to inactive results. Active and inactive are the calls of the source.
# How the values were obtained:
# Test in all cases: NCI-60 one-dose screen, 48 h (100 = growth as untreated, 0 = no growth, -100 = all killed)
# Conditions in all cases: 10 µM unless noted
# SR leukemia = tested on: SR leukemia
# RPMI-8226 leukemia = tested on: RPMI-8226 leukemia
# OVCAR-8 ovarian = tested on: OVCAR-8 ovarian
# OVCAR-5 ovarian = tested on: OVCAR-5 ovarian
# OVCAR-4 ovarian = tested on: OVCAR-4 ovarian
# SK-OV-3 ovarian = tested on: SK-OV-3 ovarian
# IGROV1 ovarian = tested on: IGROV1 ovarian
# OVCAR-3 ovarian = tested on: OVCAR-3 ovarian
# HS 578T breast = tested on: HS 578T breast
# NCI/ADR-RES ovarian = tested on: NCI/ADR-RES ovarian
# T-47D breast = tested on: T-47D breast
# MDA-MB-435 melanoma = tested on: MDA-MB-435 melanoma
# SW-620 colon = tested on: SW-620 colon
# MCF7 breast = tested on: MCF7 breast
# HCT-116 colon = tested on: HCT-116 colon
# HCC-2998 colon = tested on: HCC-2998 colon
# KM12 colon = tested on: KM12 colon
# BT-549 breast = tested on: BT-549 breast
SMILES,growth (SR leukemia),growth (RPMI-8226 leukemia),growth (OVCAR-8 ovarian),growth (OVCAR-5 ovarian),growth (OVCAR-4 ovarian),growth (SK-OV-3 ovarian),growth (IGROV1 ovarian),growth (OVCAR-3 ovarian),growth (HS 578T breast),growth (NCI/ADR-RES ovarian),growth (T-47D breast),growth (MDA-MB-435 melanoma),growth (SW-620 colon),growth (MCF7 breast),growth (HCT-116 colon),growth (HCC-2998 colon) [%],growth (KM12 colon),growth (BT-549 breast) [%]
O=C(C[n+]1cccc(Br)c1)c1ccc2c(c1)CCCC2,99.3%,96%,108%,96.2%,114%,89.7%,101%,99.9%,105%,102%,91.6%,100%,103%,90.4%,88.2%,103,108%,
CCCCn1c(-c2cccc(OC)c2)nc2cc(OC)c(OC)cc2c1=O,75.1%,58.9%,118%,101%,108%,119%,89.2%,113%,104%,94.2%,91.6%,115%,102%,97.9%,89.3%,103,108%,283
CC(C(=O)O)N1C(N)=NNC1c1ccccc1O (stereo not given),72.2%,73.1%,90.2%,108%,76.3%,105%,70.9%,83%,91.1%,83.8%,59.7%,104%,95.7%,80.4%,87.4%,92.7,93.9%,
c1ccc2nc(Cn3cc[n+](Cc4ccc5ccccc5n4)c3)ccc2c1,47.8%,29.6%,76.2%,86.9%,33.7%,86.9%,68.3%,52%,75.3%,107%,29.8%,52.8%,77.8%,,,57.8,48%,33.7
C=C1C(=O)O[C@H]2[C@H]1CC/C(C(=O)NCCOCCOCC(=O)Nc1ccc(OC)c(C(N)=O)c1O)=C\CC[C@@]1(C)O[C@@H]21,75.3%,97.2%,89.8%,96.4%,101%,91.6%,98.8%,84.3%,93%,104%,70.6%,104%,80.1%,83.6%,81.2%,104,101%,86.2
COc1ccc(CCNC=O)cc1OC,117%,108%,107%,99.7%,100%,114%,94%,110%,105%,97.4%,99.7%,103%,93.4%,94.1%,100%,104,102%,96.1
Cc1cc(C)c(O)c(C(=O)CC(Br)C(=O)O)c1 (stereo not given),78.3%,35.8%,105%,106%,106%,103%,106%,108%,107%,103%,92.9%,102%,116%,66.6%,99.3%,93.3,97.9%,97.6
CCCCOc1c(N)cc(Cl)cc1C(=O)OCCN(CC)CC,79.5%,100%,90.8%,113%,118%,94.5%,107%,108%,99.7%,107%,99.8%,111%,99.2%,93.3%,80.3%,109,104%,76.5
COc1ccc(-c2cc(-c3nnc(SC/C(=N\O)c4ccccc4)n3-c3ccccc3)c3ccccc3n2)cc1,86.8%,97.9%,98.7%,119%,113%,79.4%,105%,107%,98.4%,104%,106%,108%,102%,,,103,98.9%,108
CSc1ccc(C(=O)C[n+]2cccc(C)c2)cc1,106%,98.2%,106%,104%,113%,102%,106%,104%,98.4%,104%,90.6%,104%,102%,97.2%,101%,115,100%,104
NC(CCCC(N)C(=O)c1ccccc1)C(=O)O (stereo not given),124%,115%,86.2%,103%,97.3%,93%,101%,110%,108%,103%,89.9%,105%,110%,91.2%,99.2%,103,101%,104
Nc1ncnc2c1c(-c1ccc(Oc3ccccc3)cc1)nn2C[C@@H]1SSC[C@H]1O,4.41% (active),50.9%,33.3%,80.8%,50.2%,-8.06% (active),-10.3% (active),18.3%,16.9%,48.3%,3.82% (active),8.48% (active),90.4%,11.4%,46.4%,88.4,34.8%,57.9
COc1ccc(-c2nnc(SCC(=O)Nc3ccc(C(=O)/C=C/c4ccc(OC)c(OC)c4)cc3)o2)cc1,60.1%,60.1%,88.1%,124%,86.9%,84.6%,85.9%,100%,93.4%,90.1%,75%,94.2%,92.7%,51.6%,77.8%,102,84.5%,113
COc1ccc(Cl)cc1NC(=O)c1cc2c([nH]1)-c1nc(NC(=O)C(C)(C)C)sc1CC2,28.2%,83.8%,26.8%,108%,57%,82.1%,65.3%,32.8%,44%,40.9%,71.3%,91%,62.6%,52.1%,12.4%,96.5,83.2%,71.7
NCC(=O)NS(=O)(=O)OC[C@H]1O[C@@H](n2cnc3c(N)ncnc32)[C@H](O)[C@@H]1O,9.93% (active),18%,-11.9% (active),0.292% (active),-22.1% (active),6.28% (active),11.7%,10%,16.1%,2.07% (active),7.66% (active),-49.8% (active),3.71% (active),8.27% (active),6.57% (active),41.4,0.735% (active),21.1
Cc1nccc2c3ccc(OCc4cn(-c5ccc(Br)cc5)nn4)cc3n(CCCc3ccccc3)c12,-29.8% (active),8.43% (active),2.18% (active),49.6%,63.2%,90%,60.4%,104%,-6.57% (active),-36.1% (active),104%,18.7%,2.21% (active),12.5%,30.6%,35.6,8.07% (active),53.5
COc1cc(-c2nc(SCC(=O)Nc3ccc(C(C)=O)cc3)[nH]c(=O)c2C#N)cc(OC)c1OC,7.62% (active),7.47% (active),23.2%,51.9%,61.5%,34.6%,38.4%,0.381% (active),10.6%,75.7%,35.9%,-46.1% (active),25.8%,18.2%,3.92% (active),21,16.8%,36.8

# Source: PubChem BioAssay (NCI)
